Results from the supplement of paper PMC5499739.
Over roughly 16,000 sequences, “Z-score” has its median near -0.37; the highest 2% begin near 3.1. What follows is part of a selection rich in the highest values, with near analogues and random picks from the rest.

Test system: RBM10 RRM1-ZnF-RRM2 (GST-tagged construct)
Assay: RNAcompete 7-mer binding Z-score; higher = stronger binding preference
Protocol: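 RNAcompete: 20 pmol GST-tagged RBM10 RNA-binding constructs were incubated with a designed RNA pool of about 241,000 sequences up to 41 nt (1.5 nmol) on glutathione beads for 30 min at 4 °C and washed. Bound RNAs were identified by microarray hybridisation. Each RNA 7-mer is scored by a one-sided Z-score of its enrichment, computed over probes that contain the 7-mer within longer pool sequences.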

Sequence | RNAcompete 7-mer binding Z-score
AGGAUGG | 3.4
AGAAUGG | 3.51
GGGUGGU | 4.19
GUGGCGC | 1.46
AGGGAUG | 4.22
UACCUGC | -0.887
AUCGGCG | 0.337
GAGCCCC | -0.581
ACGGGAA | 2.76
UCGAAAG | -0.00148
AAGUGUC | -0.322
GAUCCAG | 0.0641
UCGGAUG | 0.512
AUUGGGG | 3.16
CGGGAUA | 1.44
AAGCUCA | -0.635
UCACAAG | -0.256
ACGAAUA | -0.238
AAGGAAC | 2.66
AUAAGGG | 3.85
GUGGUAG | 2.26
GGGCGGG | 3.52
AUGCAUC | -0.362

Sequence | RNAcompete 7-mer binding Z-score
GGUAUGA | 1.89
UCCAUUU | -0.872
CGUUCUC | -0.763
AUAGGGA | 2.9
AGGUGGU | 2.19
GCUGGGU | 1.78
GUUAGGC | 1.25
GGCGGGU | 2.57
AAUGGUC | 0.822
GGGAAGA | 3.65
GGACGGG | 4.18
AGGGGAU | 3.41
GAGAAGA | 1.04
AAAGGUU | 3.09
CACUUCC | -0.868
AGAGGGU | 2.21
AGAGCGG | 1.46
CACGUUA | -0.406
CAAGGAU | 1.42
GGUGGUC | 2.11
CCAGGGU | 1.18
AUCAGCA | -0.395
UAGGGUU | 3.14

Sequence | RNAcompete 7-mer binding Z-score
CAGUCUU | -0.857
UUCGUCG | -0.3
GUGUGGG | 3.75
UCGGGUU | 0.916
UGGGAAG | 3.99
GAUGGGG | 4
UAAGGUA | 1.39
GAGGGGG | 2.83
GAUUGGG | 3.64
GGGCGAA | 2.68
AACACGU | -0.3
AUCUGAA | -0.643
UAGGGGG | 3.4
UUUGGAU | -0.125
GGGGUAC | 2.82
UUUGACG | -0.551
UGGAACG | 1.92
CAUGGCC | -0.344
GAGUAGG | 3.6
UGUAGGA | 1.9
CCACUCG | -0.73
AGGUGGA | 3
AUGAAGG | 2.82

Sequence | RNAcompete 7-mer binding Z-score
AAAGGCU | 0.796
GAUAUGA | 0.643
AUUGUGA | 0.108
GACUGUG | -0.198
CGGUGUA | 0.873
AAUGGGG | 4.38
ACGGGUU | 2.32
GGGGAUA | 3.16
CGUGGAA | 1.29
AGGUAUG | 1.95
GUGGGCG | 3.37
AGAAGGG | 4.09
CAGGGUU | 2.05
GAAGGUC | 1.25
UAGGCUA | 0.392
AUGGAGG | 4.33
GGAAGGC | 3.04
AGAACGG | 1.84
UGGGGUA | 3.36
GUCAGAG | 0.406
CCAGGGA | 1.51
AUGGGCG | 3
AUUAUCG | -0.402

Sequence | RNAcompete 7-mer binding Z-score
CUGGGGU | 1.79
GAGUGUU | 0.432
GCCAAAC | -0.573
UCUAAUG | -0.577
CUUACAA | -0.785
UAUGGGU | 2.81
GGGGAUC | 2.27
AGGGGAC | 1.97
AAAAAAA | -0.49
UGUGGGG | 3.75
UCAGAGU | 0.0786
CGGGGGU | 3.06
UAAGGCU | 0.224
GGUGGAU | 2.46
GAGACCG | -0.0452
ACCAGGC | -0.136
AGGGUCU | 0.559
CUUUUGA | -0.755
UAGGGAC | 2.24
UCCCCCU | -0.566
GUCCUGC | -0.606
AUCUUGG | -0.311
AGGGAUA | 4.38

Sequence | RNAcompete 7-mer binding Z-score
CCGGGGA | 1.12
GGGUUGA | 3.53
CUGGGGG | 1.81
AUGGGUC | 2.15
GGGAGUA | 2.34
GGGGGUG | 3.43
ACCUCUG | -0.814
CGAAGCC | -0.449
GGACGGC | 1.05
UAUAGGG | 2.76
CUUUACG | -0.81
CCCAAUA | -0.759
GGGGGAU | 2.89
GGUUGGC | 2.03
AUCGAGA | 0.352
AAUAGGU | 1.27
UCUUAUU | -0.803
GAACAGA | 0.745
AUGGAGU | 2.24
GGAGGAU | 2.27
GAAGGUA | 4.04
CGGAGGC | 1.24
AUAAGGA | 2.16

Sequence | RNAcompete 7-mer binding Z-score
GCACGCG | -0.0598
GAACCUG | -0.683
AAGUUUU | -0.329
GGAGGUA | 3.82
UUGGGUU | 2.05
AGGGUUA | 3.86
CGUCUUU | -0.613
GCGUAGG | 2.21
GGGAACG | 3.86
AGGGUAU | 3.41
UGAGGCU | 0.315
UACUCGC | -0.548
UGGAUGA | 1.82
GUGACGA | 0.68
UGGUGAA | 1.22
UGGGAGG | 4.58
GAACGGC | 0.84
ACGGUAC | 0.472
GUUAGGU | 1.89
GGGUAAC | 2.47
AUCGCAA | -0.388
UGGUUAG | 1.94
GAGGGAA | 3.6

Sequence | RNAcompete 7-mer binding Z-score
AUAGGGG | 4.15
GUGGAAU | 2.34
GAGGAUG | 2.57
GUAGGGA | 4.26
UAGGGUC | 2.16
UUUAGGG | 1.51
UUCGGGA | 0.734
GAGGGGU | 3.64
CUAACCC | -0.766
GCGAGGG | 3.86
CCGCUAG | -0.588
AUUGGGU | 2.74
ACAUCCU | -0.839
GAUCGCG | -0.0925
AUGUAAC | -0.147
UAAGGUU | 1.74
GGGGGGA | 2.69
UAGGUAG | 2.27
AACAAAG | 0.355
UGACGCA | -0.107
CCAUAGA | -0.464
UAGGGUA | 4.16
